{"source": "PubChem BioAssay AID1458", "about": "(National Center for Advancing Translational Sciences (NCATS), 2008)", "note": "Out of some 210,000 compounds screened, about 5,900 (2.8%) were called active. Where a call stands in place of a potency, no number is given. Roughly 5% stayed inconclusive and do not appear here. The sample holds actives, similar compounds and a random draw of the others, so the mix is not that of the screen. Calls come from the whole dose curve; as a rule, active = well fitted activation curve with a large enough effect; inconclusive = small, poorly fitted or top-dose-only effect; inactive = no such curve, though single readings can be large or run the other way. Potency is the fitted concentration of half-maximal effect.", "data": [{"experiment": "qHTS Assay for Enhancers of SMN2 Splice Variant Expression; note: nearly all actives have a fitted effect of over 55% in size", "settings": "HEK293 SMN2-luciferase splicing reporter, luminescence, 30-36 h; series mostly up to 46.1 µM", "procedure,_shortened": "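HEK293 cells carry an SMN2 […]–luciferase reporter in which exon 7 inclusion puts luciferase in frame. Cells were plated 10-12 h before compound addition, then incubated 30-36 h at 37C. ONE-Glo luminescence was read; sodium butyrate at 4.5 mM final served as control.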", "values": [{"smiles": "Cc1cc(NC(=O)CC(C)C)cc(-c2nc3ncccc3o2)c1O", "Potency": "inactive"}, {"smiles": "Cc1cnc(NC(=O)C2CCCC2)s1", "Potency": "14.1 µM (active)"}, {"smiles": "O=C(Cn1c(COc2ccccc2)nc2ccccc21)Nc1cc(Cl)c(Cl)cc1Cl", "Potency": "inactive"}, {"smiles": "Cc1ccc(NC(=O)Nc2sc3nc4n(c(=O)c3c2C)CCC(C)CC4)c(Cl)c1", "note": "(stereo unspecified)", "Potency": "inactive"}, {"smiles": "O=C(Nc1ccc2c(c1)CCC2)c1ccc(Br)s1", "Potency": "5.62 µM (active)"}, {"smiles": "Cc1cccc(NC(=O)CN(c2ccc(C(C)C)cc2)S(=O)(=O)c2c(C)nn(C)c2C)c1C", "Potency": "inactive"}, {"smiles": "O=C(Cn1c(=S)nc2ccccn21)N1CCc2ccccc2C1", "Potency": "12.6 µM (active)"}, {"smiles": "CCN(CC)c1cc(NC2CCCCC2)c2c3c(onc13)-c1ccccc1C2=O", "Potency": "inactive"}, {"smiles": "C/C(=N\\Nc1ncc(Cl)cc1Cl)c1ccc(S(=O)(=O)NCc2ccco2)cc1", "Potency": "12.6 µM (active)"}, {"smiles": "COc1cc2ccccc2cc1C(=O)Nc1cccc(-c2nc3ccccc3o2)c1", "Potency": "inactive"}, {"smiles": "O=C(CSc1nnc(-c2ccncc2)o1)NCc1ccc(Cl)cc1", "Potency": "inactive"}, {"smiles": "COc1ccc(NC(=O)c2c(C)oc3c2CCCC3)cc1", "Potency": "inactive"}, {"smiles": "Cc1ccc(NS(=O)(=O)c2ccc3c(c2)CC(=O)N3)cc1Cl", "Potency": "inactive"}, {"smiles": "CC(C)Cc1cc(C(=O)NCCc2ccccc2)no1", "Potency": "12.6 µM (active)"}, {"smiles": "COc1ccccc1NC(=O)c1ccc(C)s1", "Potency": "12.6 µM (active)"}, {"smiles": "Cc1ccc(C)c(Nc2nnc(-c3ccc(C)c(S(=O)(=O)N4CCCCC4)c3)c3ccccc23)c1", "Potency": "inactive"}, {"smiles": "CCOc1ccc2nc(N3CCC(C(=O)Nc4cc(C)ccc4C)CC3)sc2c1", "Potency": "inactive"}, {"smiles": "COc1cccc(-c2nc3cc(C)ccc3o2)c1", "Potency": "11.2 µM (active)"}, {"smiles": "CCCn1c(=N)n(CC(O)COc2ccccc2OC)c2ccccc21", "note": "(stereo unspecified)", "Potency": "inactive"}, {"smiles": "COc1ccc(OC)c(/C=C/C(=O)OCC(=O)Nc2ccc3c(c2)OCCO3)c1", "Potency": "inactive"}, {"smiles": "COc1ccc(N2CCN(Cc3nc4c(c(=O)[nH]c(=O)n4C)n3Cc3ccc(Cl)cc3)CC2)cc1", "Potency": "inactive"}, {"smiles": "CCCOc1ccccc1-c1nc(SCCC(=O)O)n[nH]1", "Potency": "7.08 µM (active)"}, {"smiles": "CC(C)(C)NC(=O)CSC(=Nc1ccccc1F)NC#N", "Potency": "20 µM (active)"}, {"smiles": "Cc1cccc(N(CC(=O)Nc2ccc(-c3nc4ccc(C)cc4s3)cc2)S(C)(=O)=O)c1", "Potency": "inactive"}, {"smiles": "CCCCn1cc(S(=O)(=O)c2ccc(OCC)cc2)c(=O)c2cc(OC)c(OC)cc21", "Potency": "inactive"}, {"smiles": "CCOC(=O)c1oc2ccc(S(=O)(=O)n3nc(-c4ccccc4OC)cc3N)cc2c1C", "Potency": "inactive"}, {"smiles": "O=C(O)c1ccc(COCC(F)(F)F)cc1", "Potency": "inactive"}, {"smiles": "O=C(Nc1nnc(CCc2ccccc2)s1)C1CCCO1", "note": "(stereo unspecified)", "Potency": "inactive"}, {"smiles": "O=C(COc1ccc(Cl)cc1)N(Cc1ccco1)Cc1ccco1", "Potency": "inactive"}, {"smiles": "COc1cc(CN(CC2CCCO2)C(=O)c2ccccc2F)cc(OC)c1OC", "note": "(stereo unspecified)", "Potency": "inactive"}, {"smiles": "CN(C)c1ccnc2sc(C(=O)c3ccccc3)c(N)c12", "Potency": "14.1 µM (active)"}, {"smiles": "COc1ccccc1CNC(=O)c1ccc(SC)cc1OC", "Potency": "inactive"}, {"smiles": "COc1ccc(C=Nc2cccc3ncccc23)cc1", "Potency": "inactive"}, {"smiles": "Cc1ccc2oc(C(=O)Nc3ccc(S(=O)(=O)N4CCCCCC4)cc3)cc(=O)c2c1", "Potency": "inactive"}, {"smiles": "O=c1c(Cl)c(NC2CC2)cnn1-c1ccccc1", "Potency": "inactive"}, {"smiles": "Cc1cc(NC(=O)C2CCC(CNS(=O)(=O)c3ccc(Br)s3)CC2)ccc1Br", "note": "(stereo unspecified)", "Potency": "inactive"}, {"smiles": "O=C(Nc1nc2ccc(F)cc2s1)c1nc(SCc2ccccc2F)ncc1Cl", "Potency": "inactive"}, {"smiles": "CN(c1nc2ccccc2n2c(-c3ccco3)nnc12)S(=O)(=O)c1ccccc1", "Potency": "inactive"}, {"smiles": "O=C(NCN1CCN(CCO)CC1)c1cnccn1", "Potency": "inactive"}, {"smiles": "Cn1c(CC(=O)Nc2ccccc2)nnc1SCC(=O)c1ccccc1", "Potency": "inactive"}, {"smiles": "CCN(CC)C(=O)c1ccc(O)c(OC)c1", "Potency": "inactive"}, {"smiles": "COc1ccccc1Nc1c2c(nc3ccc(NC(=O)/C=C/c4cc(OC)c(OC)c(OC)c4)cc13)CCCC2", "Potency": "inactive"}, {"smiles": "O=C(CCCCn1c(=O)c2ccccc2n(CC(=O)Nc2cccc(C(F)(F)F)c2)c1=O)NCc1ccc2c(c1)OCO2", "Potency": "inactive"}, {"smiles": "Cc1cc(C)c2oc(C(=O)Nc3ccc(S(=O)(=O)Nc4nccc(C)n4)cc3)cc(=O)c2c1", "Potency": "inactive"}, {"smiles": "CC(C)(C)c1ccc(C(=O)N2CCC(c3nc(-c4ccc(S(=O)(=O)N5CCCC5)cc4)no3)CC2)cc1", "Potency": "inactive"}, {"smiles": "COC(=O)c1ccc(Cc2ccccc2)o1", "Potency": "inactive"}, {"smiles": "O=[N+]([O-])c1ccccc1N/N=C1\\CCc2ccccc21", "Potency": "11.2 µM (active)"}, {"smiles": "Cc1nnc(C)n1/N=C/c1ccc(C(C)C)cc1", "Potency": "inactive"}, {"smiles": "N#C/C(=C\\c1cccc(F)c1)c1nc(-c2cc3c(ccc4ccccc43)oc2=O)cs1", "Potency": "inactive"}, {"smiles": "Cc1nc2nc(NCc3cccc(Br)c3)[nH]n2c(=O)c1Cc1ccccc1", "Potency": "inactive"}, {"smiles": "O=C(c1cc(-c2ccc(F)cc2)on1)N1CCN(c2ccc(F)cc2)CC1", "Potency": "inactive"}, {"smiles": "COc1ccc(S(=O)(=O)N(C)C)cc1NC(=O)CSc1ncccn1", "Potency": "inactive"}, {"smiles": "Brc1ccc(-c2noc(-c3ccccc3)n2)o1", "Potency": "11.2 µM (active)"}, {"smiles": "COc1ccc2[nH]cc(CCNc3ncnc4ccc(-c5ccccc5CN(C)C)cc34)c2c1", "Potency": "inactive"}, {"smiles": "O=C(CN1C(=O)COc2ccc(S(=O)(=O)N3CCCCCC3)cc21)N1CCN(c2cccc(C(F)(F)F)c2)CC1", "Potency": "inactive"}, {"smiles": "Cc1cc(NC(=O)Nc2ccccc2)n(-c2ccccc2)n1", "Potency": "inactive"}, {"smiles": "Cn1c(COc2ccccc2C(C)(C)C)nc2ccccc21", "Potency": "inactive"}, {"smiles": "Cc1nc(SCCOc2ccc(Cl)cc2)[nH]c(=O)c1Cc1ccccc1", "Potency": "inactive"}, {"smiles": "COc1ccc(/C=N/NC(=O)c2cccc(C(F)(F)F)c2)cc1", "Potency": "inactive"}, {"smiles": "COc1ccccc1C(=O)n1nc(-c2ccccc2)nc1N", "Potency": "inactive"}, {"smiles": "CCc1nccn1S(=O)(=O)c1cc(Br)ccc1Br", "Potency": "inactive"}, {"smiles": "O=C(O)C1CCN(C(=O)OCc2ccccc2)CC1", "Potency": "17.8 µM (active)"}, {"smiles": "COC(=O)c1ccccc1NC(=O)c1ccc2c(=O)n3c(nc2c1)CCCCC3", "Potency": "inactive"}, {"smiles": "COc1ccc(C(=O)CSc2nnc(-c3ccco3)o2)cc1", "Potency": "inactive"}, {"smiles": "COc1ccc2c(c1)CCc1c(C(=O)N3CCCC3)noc1-2", "Potency": "17.8 µM (active)"}, {"smiles": "COC(=O)c1cc(NC(=O)c2sc3ccccc3c2Cl)cc(C(=O)OC)c1", "Potency": "inactive"}]}]}
